According to PubChem BioAssay (NCI):
Compounds without any hit were thinned out: in the full panel of roughly 83,000, 20% have a hit.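 How to read the values: 0–100, growth inhibition (40 = 60% inhibited); 0, no net growth; -100 to 0, cell death (-40 = 40% of starting cells died; -100 = all dead).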 A number with no mark means an inactive call. Activity calls are given as the source filed them. Rule for the calls: active = growth percent below 10; inactive = the rest.

Legend:
Assay in all cases: NCI-60 one-dose screen, 48 h (100 = growth as untreated, 0 = no growth, -100 = all killed)
Conditions in all cases: 10 µM unless noted
DU-145 prostate = system: DU-145 prostate
K-562 leukemia = system: K-562 leukemia
MALME-3M melanoma = system: MALME-3M melanoma
MDA-MB-231 breast = system: MDA-MB-231 breast
RXF 393 renal = system: RXF 393 renal
SF-268 CNS = system: SF-268 CNS
SF-539 CNS = system: SF-539 CNS
UACC-257 melanoma = system: UACC-257 melanoma
M14 melanoma = system: M14 melanoma
HCT-15 colon = system: HCT-15 colon
HT29 colon = system: HT29 colon
SNB-75 CNS = system: SNB-75 CNS
SNB-19 CNS = system: SNB-19 CNS
U251 CNS = system: U251 CNS
PC-3 prostate = system: PC-3 prostate
SK-MEL-5 melanoma = system: SK-MEL-5 melanoma
UACC-62 melanoma = system: UACC-62 melanoma
LOX IMVI melanoma = system: LOX IMVI melanoma
SK-MEL-28 melanoma = system: SK-MEL-28 melanoma

SMILES | growth (DU-145 prostate) | growth (K-562 leukemia) | growth (MALME-3M melanoma) | growth (MDA-MB-231 breast) | growth (RXF 393 renal) | growth (SF-268 CNS) | growth (SF-539 CNS) | growth (UACC-257 melanoma) | growth (M14 melanoma) | growth (HCT-15 colon) | growth (HT29 colon) | growth (SNB-75 CNS) | growth (SNB-19 CNS) | growth (U251 CNS) | growth (PC-3 prostate) | growth (SK-MEL-5 melanoma) | growth (UACC-62 melanoma) | growth (LOX IMVI melanoma) | growth (SK-MEL-28 melanoma)
Cc1cc(NC(=O)C2c3ccccc3C(=O)N(CC(C)C)C2c2cccs2)no1 (stereo not drawn) | -9.63% (active) | 3.46% (active) | -62.1% (active) | -14.2% (active) | -88.3% (active) | 27.8% | 18.2% | -8.81% (active) | 1% (active) | 7.04% (active) | -29.4% (active) | 61.4% | 81.9% | 21.2% | 9.17% (active) | 14.2% | -84.5% (active) | -85.3% (active) | -86.8% (active)
C/C(=N\OC(=O)Nc1ccccc1)c1ccccc1 | 97.1% | 96.6% | 107% | 107% | 87.2% | 104% | 105% | 102% | 103% | 96.8% | 105% | 87.7% | 103% | 89.7% | 99.4% | 95.6% | 94.2% | 110% | 101%
COc1ccc(-c2nc(-c3cc(OC)cc(OC)c3)[nH]c2-c2ccc(OC)cc2)cc1 | 78.5% | 16.3% | 70.9% | 58.7% | 54.5% | 88.6% | 80.5% | 62.9% | 49.7% | 45.3% | 17.3% | 86.1% | 61.2% | 45.6% | 27.5% | 14.9% | 37% | 61.3% | 67.4%
CCc1ccc(-c2ccc(NC3CCCCCC3)nn2)cc1S(N)(=O)=O | 114% | 112% | 104% | 109% | 115% | 117% | 98.9% | 100% | 104% | 96.4% | 91.3% | 97.2% | 103% | 95.8% | 94.4% | 98.5% | 97.8% | 100% | 105%
COc1ccc(-c2[nH]nc(N)c2-c2cc(OC)c(OC)c(OC)c2)cc1 | 2.62% (active) | -15.6% (active) | 25.8% | -10.6% (active) | 20% | 15.1% | -13.1% (active) | 58.1% | -5.11% (active) | 10.1% | -2.71% (active) | 54.9% | 48.8% | 6% (active) | 6.31% (active) | -16.5% (active) | 23.8% | 12.1% | 47.8%
COc1ccc2[nH]c(O)c(/C=c3/ccc4c(c3)N=C(c3ccc(F)cc3)N=4)c2c1 | 67.6% | 57.7% | -18.6% (active) | 83.2% | 11.5% | 83.2% | 80.3% | 82.5% | 68.4% | 50.1% | 84.5% | -12.3% (active) | 87.1% | 42.1% | 47.4% | 61.5% | 90.1% | 16.3% | 72.7%
COc1ccc(/C=c2\c(=O)n(-c3ccccc3)c3nn4c(=O)c(=O)[nH]nc4n23)cc1 | 115% | 122% | 104% | 122% | 123% | 104% | 103% | 110% | 99.5% | 106% | 110% | 109% | 111% | 112% | 102% | 101% | 101% | 96.3% | 131%
